The whole screen tested about 75,000 compounds, of which about 5,700 (7.6%) were called active. Another 7% or so got no clear call; they are omitted. This is one part of a sample in which actives are shown more often than they occur. Calls follow the shape of the dose curve; as a rule, active = well fitted inhibition curve with a large enough effect; inconclusive = small, poorly fitted or top-dose-only effect; inactive = no such curve, though single readings can be large or run the other way.
Each molecule was assayed against 3-hydroxyacyl-CoA dehydrogenase type-2 (Homo sapiens) (UniProt Q99714) (assay: qHTS Assay for Inhibitors of HSD17B4, hydroxysteroid (17-beta) dehydrogenase 4). Conditions: recombinant HSD17B10, NADH fluorescence kinetic; series mostly up to 57.1 µM; activity change, negative = inhibition: at the top concentration.
Summary of the method: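 Activity followed as NADH fluorescence increase (ex 360, em 450 nm) every 30 seconds for 4 min, using final 90 uM beta-hydroxybutyryl CoA and 1 mM NAD+. Recombinant His-tagged enzyme, 20 nM, pH 9.0 Tris buffer, 15 min compound preincubation.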
% is scaled to controls: 0 for no effect and ±100 for the full control effect; potency is read from the fitted curve at half-maximal effect.
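Also: the protocol describes HADH2 (HSD17B10) and not the HSD17B4 of the title; nearly all actives have a fitted effect of over 70% in size.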

Activity change, negative = inhibition, inactive:
COC(=O)C1(C)C=CC2(CCCCC2)N1C(C)=O (configuration not stated) 25.3%
COC(=O)[C@@H]1C[C@H]2CC[C@H](O)C[C@H]2N1Cc1ccc(N2CCN(C)CC2)cc1 3.6%
Cc1nn(CC(=O)Nc2ccc3c(c2)nc(CN2CCCCC2)n3C)c(=O)c2ccccc12 -9.44%
O=C(Nc1cccc(C(=O)N2CCCC2)c1)c1ccccc1 4.43%
COC(=O)[C@@]1(Cc2ccc(F)cc2)[C@@H]2[C@@H](CC(=O)[C@H]2CC(=O)C(=O)N2CCCC2)CN1C(=O)c1ccccc1 -1.36%
CCOC(=O)c1c(NC(=O)CCC(=O)NCc2ccco2)sc2c1CCCC2 77.2%
COc1cc(Cl)cc(C2NC(=O)NC(C)=C2C(=O)NCc2ccccc2)c1O (configuration not stated) 8.34%
CCOc1ccc(C(=O)Nc2cc(OC)ccc2OC)cc1 -11.3%
CCn1cc(C(=O)NC2CCCCCC2)c(=O)c2cc(S(=O)(=O)N3CCCCC3)ccc21 -5.45%
CCCCCCN(C(=O)CCCCCN1C(=O)NC(c2ccc(C(F)(F)F)cc2)C(C(=O)OCc2ccccc2)=C1C)C(C(=O)NCCCC)c1ccc(OCC(=O)OC)c(C(=O)OC)c1 (configuration not stated) -15.2%
COC(=O)c1ccccc1NC(=O)Cn1nc(C(F)(F)F)c2c1CCC2 -12.1%
CC1(C)CN=C(N2CCN(c3ncnc4sc5c(c34)CCCC5)CC2)S1 -2.18%
O=C(COC(=O)C12CC3CC(CC(C3)C1)C2)NCc1ccco1 -13.9%
COc1cc(OC)c(NC(=O)c2ccc(Br)o2)cc1Cl -11.6%
FC(F)(F)c1cc(-c2ccco2)nc(N2CCOCC2)n1 -6.73%
CSc1cccc(NC(=O)CSc2ccccc2)c1 -27.3%
ON=C1/C(=N\O)CC2(C/C1=N/O)OCCO2 5.01%
Fc1ccccc1OCCSc1nc2ccccc2o1 5.24%
COC(=O)c1ccc(C23CC4(C2)[C@H](CN(Cc2cccnc2)[C@@H]4c2ccccc2)C3c2ccc(Cl)nc2)cc1 (some centres not stated) 15%
c1csc(-c2nc(-c3ccncc3)no2)c1 6.88%
COc1cccc(Nc2nnc(SCC(=O)N3CC(C)OC(C)C3)s2)c1 (configuration not stated) -1.19%
Cn1c(=O)cc(SCC(=O)N2CCCC2)c2cc(Cl)ccc21 -14.4%
Cc1ccc(SCCN2C(=O)NC(C)(C)C2=O)cc1 5.53%
CCC(C)(C)N=C(NC#N)Nc1cccnc1 -14.3%
N=c1c2c3c(sc2ncn1CCCN1CCOCC1)CCCCC3 5.59%
CC(C)NC(=O)N1CCCC2(CCN(C(=O)c3cccn3C)CC2)C1 -3.12%
COC1[C@H](OC(N)=O)C(O)[C@H](Oc2ccc3c(O)c(NC(=O)c4ccc(O)c(CC=C(C)C)c4)c(=O)oc3c2C)OC1(C)C (some centres not stated) -5.15%
CCOC(=O)c1c(CN2CCOCC2)n(-c2ccccc2)c2ccc(O)cc12 -11.3%
CC[C@H](c1ccccc1)c1cc(C(C)(C)C)cc(C(C)(C)C)c1O -3.63% [at 11.4 µM]
C/C(=C\C(=O)c1cccnc1)Nc1ccc(C)c(C)c1 -6.77%
CC1CCN(Cc2nc3c(c(=O)n(C)c(=O)n3C)n2CCc2ccccc2)CC1 5.22%
Cc1cccc(OCc2nnc(SCn3nnc4ccccc4c3=O)o2)c1 -9.02%
COc1ccc(N2CCN(C(=O)CSc3nnc4ncccn34)CC2)cc1 -1.15%
COc1cccc(-n2cc3c(c2-c2ccccc2)c(=O)n(C)c(=O)n3C)c1 -18.6%
COc1ccc(-c2cc(C(F)(F)F)n3nc(C(=O)N4CCOCC4)c(Cl)c3n2)cc1 -20.7%
Cc1ccc(-c2nn(CC(C)(C)C)c3ncnc(N)c23)cc1 4.95%
CCOC(=O)C1=C(O)CSC1=Nc1cccc(Cl)c1 5.61%
CSc1nnc2c(n1)OC(c1cn(C)c3ccccc13)N(C(C)=O)c1ccccc1-2 (configuration not stated) 0.0624%
COC(=O)NC(c1ccccc1)[C@]1(C(C)=O)CCCC1=O (some centres not stated) 3.19% [at 11.4 µM]
COc1ccc(S(=O)(=O)N2CCC(C(=O)N3CCc4ccccc4C3)CC2)cc1OC -13.7%
COCCCNC(=O)c1ccc(CNS(=O)(=O)c2ccc(NC(C)=O)cc2)cc1 15.2%
O=C(OCC(COC(=O)c1ccccc1)(COC(=O)c1ccccc1)COC(=O)c1ccccc1)c1ccccc1 -5.96%

Potency, active:
COc1ccc(-c2cc3ccc(OCc4nn[nH]n4)cc3oc2=O)cc1 25.1 µM
CCCn1c(=NC(C)=O)c(C(=O)OCC)cc2c(=O)n3ccccc3nc21 20 µM
C=CCn1c(N)c(S(=O)(=O)c2cccs2)c2nc3ccccc3nc21 25.1 µM
CCCc1nc2c(C)cc(-c3nc4ccccc4n3C)cc2n1Cc1ccc(-c2ccccc2C(=O)O)cc1 31.6 µM
c1ccc(-c2[nH]ncc2-c2nc3ccccc3[nH]2)cc1 12.6 µM
Oc1cc2c(cc1O)CN(C(=S)NCCc1ccc(Cl)cc1)CCC2 15.8 µM
O=C1CCCN1CCCNc1ncnc2c1[nH]c1ccccc12 31.6 µM
O=C(NCc1ccccn1)c1ccc2nc(-c3ccco3)c(-c3ccco3)nc2c1 12.6 µM
Cc1ccnc(N2CCCC(C(=O)Nc3cc(F)ccc3C)C2)n1 (configuration not stated) 25.1 µM
COCCn1c(-c2ccc(OC)c(OC)c2)nc2ccccc21 25.1 µM
